Assay results from PubChem BioAssay.

Test: small-molecule microarray binders of probe aCHRDL2, primary screen, biochemical, biotinylated probe, 635/667 nm fluorescence (AID 1100)
Conditions: higher = more signal

Structure (SMILES)	composite z-score
O=C1[C@H]2[C@H]3[C@H](O)[C@H](O)CC(=NO[C@@H]4O[C@H](CO)[C@@H](O)[C@H](O)[C@H]4O)[C@H]3CC[C@H]2C(=O)N1c1ccc(F)cc1F	0.129
CCCNC(=O)OC[C@H]1O[C@H](CCON=C2c3cc(OC)ccc3O[C@H](c3cccc(OC)c3)[C@H]2O)C=C[C@@H]1Oc1ccc(OC)cc1	-0.0136
O=C1[C@H]2CCn3c(=O)n(-c4ccccc4)c(=O)n3[C@H]2[C@H](O)[C@@H]2O[C@H]12	-0.438
CC(C)=CCCC(C)=CCON=C1C[C@@H](O)[C@@H](O)[C@@H]2[C@@H]3C(=O)N(Cc4ccc5c(c4)OCO5)C(=O)[C@@H]3CC[C@H]12	-0.257
O=C1[C@H]2[C@H]3[C@H](O)[C@H](O)CC(=NOCc4ccccc4)[C@H]3CC[C@H]2C(=O)N1C1CCCCC1	-0.301
CC(C)(C)N1C(=O)[C@H]2[C@H]3[C@H](O)[C@H](O)CC(=NOC[C@@H](O)COCc4ccco4)[C@H]3CC[C@H]2C1=O	0.708
COC(=O)[C@H](C)NC(=O)CCC1CC(OC(=O)NCc2ccc3c(c2)OCO3)CC2(CCCC(COC(=O)NCCC(C)C)O2)O1 (stereo partly specified)	-0.434
COC(=O)[C@H](C)NC(=O)CC=C[C@@H](C)[C@@H]1C=C[C@H](O)[C@@H](CO)O1	-1.28
CC(CCN1CCCCc2nc(C)c(C)cc21)=NOC[C@@H](O)[C@H]1O[C@@H]2OC(C)(C)O[C@@H]2[C@H]1O	-1.02
CC(C)=CCCC(C)=CCON=C1[C@H]2CCn3c(=O)n(-c4ccccc4)c(=O)n3[C@H]2[C@H](O)[C@@H]2O[C@H]12	-0.55
COc1ccc(OC[C@@H]2CC3[C@@H](c4ccc(Br)cc4)[C@H](C)CC[C@H]3C(=O)O2)cc1 (stereo partly specified)	-0.727
COC(=O)[C@H](C)NC(=O)CCC1CC(OC(=O)NCCc2ccc(F)cc2)CC2(CCCC(COC(=O)NCC3CCCCC3)O2)O1 (stereo partly specified)	-0.446
COC(=O)[C@H](C)NC(=O)CCC1CC(OC(=O)NCc2cccc3ccccc23)CC2(CCCC(COC(=O)NCCC(C)C)O2)O1 (stereo partly specified)	-0.391
O=C1[C@H]2[C@H]3[C@H](O)[C@H](O)CC(=NOC[C@@H](O)COCc4ccco4)[C@@H]3CC[C@H]2C(=O)N1c1cccc(Oc2ccccc2)c1	-0.885
CCOC(=O)NN=C1C[C@@H](O)[C@@H](O)[C@@H]2[C@@H]3C(=O)N(C[C@@H]4CCCO4)C(=O)[C@@H]3CC[C@H]12	-0.317
C[C@@H](c1ccccc1)N1C(=O)[C@H]2[C@H]3[C@H](O)[C@H](O)CC(=NOCc4ccccc4)[C@@H]3CC[C@H]2C1=O	1.31
CCOC(=O)[C@H](Cc1ccccc1)NC(=O)CCC1CC(OC(=O)NCc2ccc3c(c2)OCO3)CC2(CCCC(COC(=O)NCCOc3ccccc3)O2)O1 (stereo partly specified)	-0.704
C[C@H]1CC[C@H]2C(=O)N[C@H](Cc3ccccc3)C(=O)N2[C@@H]1c1ccccc1	-0.225

Structure (SMILES)	composite z-score
CCN1C(=O)[C@H]2[C@H]3[C@H](O)[C@H](O)CC(=NOCC[C@@H]4C=C[C@H](OC(C)=O)[C@@H](COC(C)=O)O4)[C@@H]3CC[C@H]2C1=O	-0.426
CCCNC(=O)OC[C@H]1O[C@H](CCON=C[C@@H](NS(=O)(=O)c2ccc(C)cc2)[C@H](C)C=CCC(=O)OC)C=C[C@@H]1Oc1ccc(OC)cc1	0.0838
C#CCCCON=C1C[C@@H](O)[C@@H](O)[C@@H]2[C@@H]3C(=O)N(C[C@@H]4CCCO4)C(=O)[C@@H]3CC[C@H]12	-0.346
CC(C)CON=C1C[C@@H](O)[C@@H](O)[C@@H]2[C@@H]3C(=O)N(c4ccc(F)cc4F)C(=O)[C@@H]3CC[C@@H]12	-0.462
O=C1C=C[C@@H](O)[C@@H]2[C@@H]3C(=O)N(Cc4ccccc4)C(=O)[C@@H]3CC[C@@H]12	-0.684
CC1(C)O[C@H]2OC([C@H](O)CON3C(=O)c4ccccc4C3=O)[C@H](O)[C@H]2O1 (stereo partly specified)	-0.562
C[C@H]1CC[C@H]2C(=O)OC(COc3ccc(C(C)(C)C)cc3)CN2[C@@H]1c1ccc(Br)cc1 (stereo partly specified)	-0.242
CC1(C)O[C@H]2O[C@H]([C@H](O)CON=C3[C@H]4CCn5c(=O)n(-c6ccccc6)c(=O)n5[C@H]4[C@H](O)[C@@H]4O[C@H]34)[C@H](O)[C@H]2O1	-0.181
CC(C)=CCCC(C)=CCON=C1C[C@@H](O)[C@@H](O)[C@@H]2[C@@H]3C(=O)N(c4cccc(Oc5ccccc5)c4)C(=O)[C@@H]3CC[C@H]12	-0.2
CCOC(=O)[C@H](Cc1ccccc1)NC(=O)CCC1CC(OC(=O)NCc2cccc3ccccc23)CC2(CCCC(COC(=O)NCc3ccc4c(c3)OCO4)O2)O1 (stereo partly specified)	-0.343
CCCC[C@H]1CN2[C@@H](CC[C@@H](C)[C@@H]2c2ccc(Br)cc2)C(=O)O1	-0.442
CCOC(=O)[C@H](CC(C)C)NC(=O)CCC1CC(OC(=O)NCc2ccc3c(c2)OCO3)CC2(CCCC(COC(=O)NCCOc3ccccc3)O2)O1 (stereo partly specified)	-0.537
CCOC(=O)NN=C1C[C@@H](O)[C@@H](O)[C@@H]2[C@@H]3C(=O)N(CC)C(=O)[C@@H]3CC[C@H]12	-0.254
COc1ccc(COC(=O)NN=C2C[C@@H](O)[C@@H](O)[C@@H]3[C@@H]4C(=O)N([C@@H](C)c5ccccc5)C(=O)[C@@H]4CC[C@@H]23)cc1	-0.305
CCN1C(=O)[C@H]2[C@H]3[C@H](O)[C@H](O)CC(=NO[C@H](C)c4cn([C@@H]5COC[C@H]5O)nn4)[C@@H]3CC[C@H]2C1=O	-0.593
C[C@@H]1CC[C@H]2C(=O)O[C@@H](COc3ccc(C(C)(C)C)cc3)CN2[C@H]1c1ccc(Br)cc1	-0.427
CO[C@H]1COC(=O)CC=C[C@@H](C)COC(=O)[C@H]2CCCN2C(=O)CC=C[C@H]1C	-1.16
CC(CCN1CCCc2nc(C)c(C)cc21)=NO[C@@H](C)c1cn([C@H](CO)Cc2ccccc2)nn1	-0.388
